Measurements reported in the supplement of paper PMC11732987, “Enantioselective OTUD7B fragment discovery through chemoproteomics screening and high-throughput optimisation” (Communications Chemistry, 2025).

How the values were obtained:
Test in all cases: log2 ratio of Biotin-Ahx-Ub-VS probe labelling (fragment/DMSO); higher = less target engagement (more negative = stronger competition), active = hit call of the paper (q ≤ 0.05, log2 ratio ≤ -1)
Conditions in all cases: compound concentration: 200 uM; treatment time: 3 h
USP42 = biological target: T1, USP42 (UniProt Q9H9J4)
T1 sequence (whole entry): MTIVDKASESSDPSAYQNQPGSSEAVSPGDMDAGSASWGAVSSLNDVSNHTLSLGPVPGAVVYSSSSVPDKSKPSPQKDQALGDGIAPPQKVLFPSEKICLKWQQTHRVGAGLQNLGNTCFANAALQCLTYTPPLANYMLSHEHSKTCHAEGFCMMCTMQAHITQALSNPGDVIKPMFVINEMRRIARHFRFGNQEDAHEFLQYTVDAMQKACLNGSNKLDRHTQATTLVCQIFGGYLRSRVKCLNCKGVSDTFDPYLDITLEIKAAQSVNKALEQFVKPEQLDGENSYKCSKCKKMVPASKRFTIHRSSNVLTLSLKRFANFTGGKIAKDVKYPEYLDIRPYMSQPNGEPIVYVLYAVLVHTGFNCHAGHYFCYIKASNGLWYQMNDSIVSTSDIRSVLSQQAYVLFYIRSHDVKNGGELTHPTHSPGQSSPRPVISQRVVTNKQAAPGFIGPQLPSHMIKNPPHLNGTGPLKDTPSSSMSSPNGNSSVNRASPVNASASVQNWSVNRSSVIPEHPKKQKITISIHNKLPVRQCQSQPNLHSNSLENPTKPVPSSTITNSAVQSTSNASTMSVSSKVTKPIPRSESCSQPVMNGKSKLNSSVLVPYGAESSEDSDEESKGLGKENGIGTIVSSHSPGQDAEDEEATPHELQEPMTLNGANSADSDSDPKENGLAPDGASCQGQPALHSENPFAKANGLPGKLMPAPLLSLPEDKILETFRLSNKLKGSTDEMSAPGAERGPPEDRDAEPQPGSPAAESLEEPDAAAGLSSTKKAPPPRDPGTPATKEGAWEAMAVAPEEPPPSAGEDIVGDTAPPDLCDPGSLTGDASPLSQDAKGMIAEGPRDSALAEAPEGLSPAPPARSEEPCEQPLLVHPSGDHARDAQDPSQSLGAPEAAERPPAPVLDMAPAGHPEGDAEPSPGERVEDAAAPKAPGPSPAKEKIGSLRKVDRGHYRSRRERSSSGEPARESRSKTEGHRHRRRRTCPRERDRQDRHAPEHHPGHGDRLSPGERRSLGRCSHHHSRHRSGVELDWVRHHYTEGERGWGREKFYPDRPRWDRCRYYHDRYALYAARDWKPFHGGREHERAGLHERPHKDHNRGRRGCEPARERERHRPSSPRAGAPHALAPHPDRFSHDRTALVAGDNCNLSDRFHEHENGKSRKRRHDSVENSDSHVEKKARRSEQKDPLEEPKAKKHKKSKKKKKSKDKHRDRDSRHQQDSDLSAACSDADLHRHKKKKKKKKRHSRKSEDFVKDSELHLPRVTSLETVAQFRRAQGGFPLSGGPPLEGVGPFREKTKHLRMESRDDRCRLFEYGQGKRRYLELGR
Outline: (§1)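 Using Biotin-Ahx-Ub-VS at 0.5 µM final for 1 h, DUBs were labelled in HEK293T lysate (495 µg per sample) that had first been treated in triplicate with fragment at 200 µM or vehicle for 3 h. NeutrAvidin enrichment, LysC and trypsin digestion and diaPASEF LC-MS/MS followed. Spectronaut label-free quantities were global-median-normalised. Values are average log2 fragment/vehicle ratios by unpaired t-test, using proteins with ≥2 unique peptides.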

USP46 = USP46 (UniProt P62068)
Outline: as §1

USP47 = biological target: T2, USP47 (UniProt Q96K76)
T2 sequence (whole entry): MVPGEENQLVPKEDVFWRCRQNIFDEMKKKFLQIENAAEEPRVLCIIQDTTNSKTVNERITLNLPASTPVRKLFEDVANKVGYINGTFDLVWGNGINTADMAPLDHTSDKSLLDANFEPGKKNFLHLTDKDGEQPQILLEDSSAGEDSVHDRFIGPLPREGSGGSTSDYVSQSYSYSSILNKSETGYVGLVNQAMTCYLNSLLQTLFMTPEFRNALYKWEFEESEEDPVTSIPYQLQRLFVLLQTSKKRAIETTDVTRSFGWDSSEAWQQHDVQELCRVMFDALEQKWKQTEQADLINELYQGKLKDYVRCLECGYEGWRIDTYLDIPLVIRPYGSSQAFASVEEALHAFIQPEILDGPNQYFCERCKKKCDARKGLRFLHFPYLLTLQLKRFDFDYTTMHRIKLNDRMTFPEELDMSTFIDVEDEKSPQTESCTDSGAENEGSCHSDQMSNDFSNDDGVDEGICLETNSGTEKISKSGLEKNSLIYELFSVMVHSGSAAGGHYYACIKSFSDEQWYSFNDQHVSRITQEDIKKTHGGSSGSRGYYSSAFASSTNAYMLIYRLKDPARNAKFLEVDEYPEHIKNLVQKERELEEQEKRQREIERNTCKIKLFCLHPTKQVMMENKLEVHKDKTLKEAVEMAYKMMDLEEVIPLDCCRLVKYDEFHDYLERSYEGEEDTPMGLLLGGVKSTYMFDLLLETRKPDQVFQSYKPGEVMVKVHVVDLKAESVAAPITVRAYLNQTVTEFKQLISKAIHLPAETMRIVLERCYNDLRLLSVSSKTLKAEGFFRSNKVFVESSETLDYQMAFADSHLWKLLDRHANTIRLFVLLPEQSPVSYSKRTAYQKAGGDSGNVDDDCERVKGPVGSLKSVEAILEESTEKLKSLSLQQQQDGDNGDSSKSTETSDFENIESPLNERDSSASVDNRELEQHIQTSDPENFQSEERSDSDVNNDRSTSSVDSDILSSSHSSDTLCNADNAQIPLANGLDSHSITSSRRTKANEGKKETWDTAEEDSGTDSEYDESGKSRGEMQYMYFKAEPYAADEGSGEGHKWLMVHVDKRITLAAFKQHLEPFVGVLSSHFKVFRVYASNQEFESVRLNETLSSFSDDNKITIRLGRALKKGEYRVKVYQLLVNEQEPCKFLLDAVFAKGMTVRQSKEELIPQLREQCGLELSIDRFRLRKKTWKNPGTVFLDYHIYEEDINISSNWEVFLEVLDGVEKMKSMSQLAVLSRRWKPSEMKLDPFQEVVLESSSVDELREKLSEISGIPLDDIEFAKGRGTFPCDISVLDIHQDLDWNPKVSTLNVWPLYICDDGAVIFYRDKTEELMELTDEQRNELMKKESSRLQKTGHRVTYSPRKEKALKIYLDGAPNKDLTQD
Outline: as §1

USP48 = biological target: T3, USP48 (UniProt Q86UV5)
T3 sequence (whole entry): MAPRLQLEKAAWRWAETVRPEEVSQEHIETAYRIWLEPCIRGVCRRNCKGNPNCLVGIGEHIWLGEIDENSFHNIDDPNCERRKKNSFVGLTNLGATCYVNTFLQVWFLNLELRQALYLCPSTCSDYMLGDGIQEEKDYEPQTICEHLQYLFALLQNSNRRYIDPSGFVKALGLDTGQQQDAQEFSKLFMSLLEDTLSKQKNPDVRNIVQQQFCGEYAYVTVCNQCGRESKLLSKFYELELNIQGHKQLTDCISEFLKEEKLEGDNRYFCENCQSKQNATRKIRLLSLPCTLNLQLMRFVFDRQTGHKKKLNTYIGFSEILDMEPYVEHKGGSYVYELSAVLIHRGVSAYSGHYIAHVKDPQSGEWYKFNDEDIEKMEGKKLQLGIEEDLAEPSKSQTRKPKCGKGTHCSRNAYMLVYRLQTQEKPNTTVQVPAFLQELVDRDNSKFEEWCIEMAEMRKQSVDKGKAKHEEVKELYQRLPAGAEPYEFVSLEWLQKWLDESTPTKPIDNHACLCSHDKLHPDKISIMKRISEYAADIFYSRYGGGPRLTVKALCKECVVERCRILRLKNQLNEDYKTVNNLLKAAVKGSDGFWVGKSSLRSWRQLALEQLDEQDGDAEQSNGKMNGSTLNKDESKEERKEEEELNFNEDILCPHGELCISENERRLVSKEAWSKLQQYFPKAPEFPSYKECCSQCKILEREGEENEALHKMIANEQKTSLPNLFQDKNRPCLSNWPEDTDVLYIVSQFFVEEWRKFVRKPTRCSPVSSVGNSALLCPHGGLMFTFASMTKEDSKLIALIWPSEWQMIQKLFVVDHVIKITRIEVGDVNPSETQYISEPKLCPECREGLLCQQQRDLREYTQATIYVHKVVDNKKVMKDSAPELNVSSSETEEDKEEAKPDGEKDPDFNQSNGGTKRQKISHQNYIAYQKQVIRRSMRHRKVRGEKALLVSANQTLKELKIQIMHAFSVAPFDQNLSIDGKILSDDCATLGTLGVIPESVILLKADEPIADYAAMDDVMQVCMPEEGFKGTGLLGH
Outline: as §1

USP5 = biological target: T4, USP5 (UniProt P45974)
T4 sequence (whole entry): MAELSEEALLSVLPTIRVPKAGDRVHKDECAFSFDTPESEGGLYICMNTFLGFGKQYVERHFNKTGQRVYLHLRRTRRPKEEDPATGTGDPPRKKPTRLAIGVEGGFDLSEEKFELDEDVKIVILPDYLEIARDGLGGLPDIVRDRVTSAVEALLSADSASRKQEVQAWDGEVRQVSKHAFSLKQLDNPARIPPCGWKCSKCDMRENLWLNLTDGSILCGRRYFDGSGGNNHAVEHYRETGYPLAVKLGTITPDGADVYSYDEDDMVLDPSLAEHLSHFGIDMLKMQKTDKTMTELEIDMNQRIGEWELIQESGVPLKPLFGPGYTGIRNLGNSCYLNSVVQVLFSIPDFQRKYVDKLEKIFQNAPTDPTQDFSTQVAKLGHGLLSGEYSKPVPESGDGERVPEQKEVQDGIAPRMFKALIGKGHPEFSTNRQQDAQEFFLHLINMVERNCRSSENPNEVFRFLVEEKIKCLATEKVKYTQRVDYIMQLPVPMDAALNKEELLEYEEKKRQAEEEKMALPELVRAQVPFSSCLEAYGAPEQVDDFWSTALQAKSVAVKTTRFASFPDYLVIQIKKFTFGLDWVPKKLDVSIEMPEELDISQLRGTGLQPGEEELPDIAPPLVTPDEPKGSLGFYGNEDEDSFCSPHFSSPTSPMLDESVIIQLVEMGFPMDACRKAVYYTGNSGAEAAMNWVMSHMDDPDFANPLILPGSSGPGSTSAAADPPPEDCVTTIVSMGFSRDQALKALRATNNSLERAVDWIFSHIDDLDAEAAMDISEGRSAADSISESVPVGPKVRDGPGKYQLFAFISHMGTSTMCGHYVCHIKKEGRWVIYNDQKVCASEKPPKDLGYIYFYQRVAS
Outline: as §1

USP54 = USP54 (UniProt Q70EL1)
Outline: as §1

USP7 = USP7 (UniProt Q93009)
Outline: as §1

USP8 = biological target: T5, USP8 (UniProt P40818)
T5 sequence (whole entry): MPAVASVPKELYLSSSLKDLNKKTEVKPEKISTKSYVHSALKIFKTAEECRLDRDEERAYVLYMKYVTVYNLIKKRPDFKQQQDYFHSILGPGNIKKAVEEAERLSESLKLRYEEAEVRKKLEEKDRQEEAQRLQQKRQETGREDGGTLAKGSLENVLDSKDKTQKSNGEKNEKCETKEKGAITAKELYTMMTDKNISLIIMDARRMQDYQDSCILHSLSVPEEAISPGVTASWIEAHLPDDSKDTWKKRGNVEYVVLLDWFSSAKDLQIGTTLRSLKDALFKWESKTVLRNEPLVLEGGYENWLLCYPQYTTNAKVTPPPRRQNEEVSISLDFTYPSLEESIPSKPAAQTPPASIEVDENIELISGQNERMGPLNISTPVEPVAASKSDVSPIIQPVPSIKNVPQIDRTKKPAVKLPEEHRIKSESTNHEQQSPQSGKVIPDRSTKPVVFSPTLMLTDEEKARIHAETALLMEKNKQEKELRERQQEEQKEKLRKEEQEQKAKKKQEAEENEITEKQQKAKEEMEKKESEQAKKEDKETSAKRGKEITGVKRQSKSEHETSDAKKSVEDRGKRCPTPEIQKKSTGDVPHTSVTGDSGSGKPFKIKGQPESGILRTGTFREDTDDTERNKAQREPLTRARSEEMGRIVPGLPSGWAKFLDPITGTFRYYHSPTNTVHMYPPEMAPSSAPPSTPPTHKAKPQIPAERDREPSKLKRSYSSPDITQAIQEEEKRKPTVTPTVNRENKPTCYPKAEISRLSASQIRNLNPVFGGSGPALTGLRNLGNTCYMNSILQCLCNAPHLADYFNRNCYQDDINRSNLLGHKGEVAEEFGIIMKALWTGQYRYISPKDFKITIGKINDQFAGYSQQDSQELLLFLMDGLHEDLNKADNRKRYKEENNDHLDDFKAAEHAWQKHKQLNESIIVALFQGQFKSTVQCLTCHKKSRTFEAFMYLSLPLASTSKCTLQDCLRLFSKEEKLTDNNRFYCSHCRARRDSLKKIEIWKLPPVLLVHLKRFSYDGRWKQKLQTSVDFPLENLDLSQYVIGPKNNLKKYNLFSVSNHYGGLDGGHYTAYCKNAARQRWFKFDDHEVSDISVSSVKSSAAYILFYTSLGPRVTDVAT
Outline: as §1

USP9X = USP9X (UniProt Q93008)
Outline: as §1

UniProt O00487 = biological target: UniProt O00487
Outline: as §1

Measured: log2 ratio of Biotin-Ahx-Ub-VS probe labelling

UniProt O00487, sequence (O00487 whole entry): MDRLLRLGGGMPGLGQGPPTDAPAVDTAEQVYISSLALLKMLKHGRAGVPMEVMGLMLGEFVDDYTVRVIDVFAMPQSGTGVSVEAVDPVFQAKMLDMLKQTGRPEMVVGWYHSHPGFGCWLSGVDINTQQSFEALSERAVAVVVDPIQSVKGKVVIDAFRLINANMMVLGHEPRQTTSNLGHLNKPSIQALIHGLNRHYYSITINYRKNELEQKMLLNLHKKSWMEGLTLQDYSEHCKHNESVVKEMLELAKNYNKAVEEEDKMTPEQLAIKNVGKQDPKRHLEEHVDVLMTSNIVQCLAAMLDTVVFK
USP46, sequence (P62068 whole entry): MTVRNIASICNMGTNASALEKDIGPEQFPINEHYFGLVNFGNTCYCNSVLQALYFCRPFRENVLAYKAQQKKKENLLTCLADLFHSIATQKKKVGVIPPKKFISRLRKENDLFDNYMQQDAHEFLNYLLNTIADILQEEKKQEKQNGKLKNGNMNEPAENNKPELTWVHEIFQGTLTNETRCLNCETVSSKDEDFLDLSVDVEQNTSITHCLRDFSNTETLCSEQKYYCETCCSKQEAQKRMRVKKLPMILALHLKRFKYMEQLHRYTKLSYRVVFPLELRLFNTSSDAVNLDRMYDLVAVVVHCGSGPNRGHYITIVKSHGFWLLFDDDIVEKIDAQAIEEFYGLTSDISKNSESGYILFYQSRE
USP9X, sequence (Q93008 whole entry): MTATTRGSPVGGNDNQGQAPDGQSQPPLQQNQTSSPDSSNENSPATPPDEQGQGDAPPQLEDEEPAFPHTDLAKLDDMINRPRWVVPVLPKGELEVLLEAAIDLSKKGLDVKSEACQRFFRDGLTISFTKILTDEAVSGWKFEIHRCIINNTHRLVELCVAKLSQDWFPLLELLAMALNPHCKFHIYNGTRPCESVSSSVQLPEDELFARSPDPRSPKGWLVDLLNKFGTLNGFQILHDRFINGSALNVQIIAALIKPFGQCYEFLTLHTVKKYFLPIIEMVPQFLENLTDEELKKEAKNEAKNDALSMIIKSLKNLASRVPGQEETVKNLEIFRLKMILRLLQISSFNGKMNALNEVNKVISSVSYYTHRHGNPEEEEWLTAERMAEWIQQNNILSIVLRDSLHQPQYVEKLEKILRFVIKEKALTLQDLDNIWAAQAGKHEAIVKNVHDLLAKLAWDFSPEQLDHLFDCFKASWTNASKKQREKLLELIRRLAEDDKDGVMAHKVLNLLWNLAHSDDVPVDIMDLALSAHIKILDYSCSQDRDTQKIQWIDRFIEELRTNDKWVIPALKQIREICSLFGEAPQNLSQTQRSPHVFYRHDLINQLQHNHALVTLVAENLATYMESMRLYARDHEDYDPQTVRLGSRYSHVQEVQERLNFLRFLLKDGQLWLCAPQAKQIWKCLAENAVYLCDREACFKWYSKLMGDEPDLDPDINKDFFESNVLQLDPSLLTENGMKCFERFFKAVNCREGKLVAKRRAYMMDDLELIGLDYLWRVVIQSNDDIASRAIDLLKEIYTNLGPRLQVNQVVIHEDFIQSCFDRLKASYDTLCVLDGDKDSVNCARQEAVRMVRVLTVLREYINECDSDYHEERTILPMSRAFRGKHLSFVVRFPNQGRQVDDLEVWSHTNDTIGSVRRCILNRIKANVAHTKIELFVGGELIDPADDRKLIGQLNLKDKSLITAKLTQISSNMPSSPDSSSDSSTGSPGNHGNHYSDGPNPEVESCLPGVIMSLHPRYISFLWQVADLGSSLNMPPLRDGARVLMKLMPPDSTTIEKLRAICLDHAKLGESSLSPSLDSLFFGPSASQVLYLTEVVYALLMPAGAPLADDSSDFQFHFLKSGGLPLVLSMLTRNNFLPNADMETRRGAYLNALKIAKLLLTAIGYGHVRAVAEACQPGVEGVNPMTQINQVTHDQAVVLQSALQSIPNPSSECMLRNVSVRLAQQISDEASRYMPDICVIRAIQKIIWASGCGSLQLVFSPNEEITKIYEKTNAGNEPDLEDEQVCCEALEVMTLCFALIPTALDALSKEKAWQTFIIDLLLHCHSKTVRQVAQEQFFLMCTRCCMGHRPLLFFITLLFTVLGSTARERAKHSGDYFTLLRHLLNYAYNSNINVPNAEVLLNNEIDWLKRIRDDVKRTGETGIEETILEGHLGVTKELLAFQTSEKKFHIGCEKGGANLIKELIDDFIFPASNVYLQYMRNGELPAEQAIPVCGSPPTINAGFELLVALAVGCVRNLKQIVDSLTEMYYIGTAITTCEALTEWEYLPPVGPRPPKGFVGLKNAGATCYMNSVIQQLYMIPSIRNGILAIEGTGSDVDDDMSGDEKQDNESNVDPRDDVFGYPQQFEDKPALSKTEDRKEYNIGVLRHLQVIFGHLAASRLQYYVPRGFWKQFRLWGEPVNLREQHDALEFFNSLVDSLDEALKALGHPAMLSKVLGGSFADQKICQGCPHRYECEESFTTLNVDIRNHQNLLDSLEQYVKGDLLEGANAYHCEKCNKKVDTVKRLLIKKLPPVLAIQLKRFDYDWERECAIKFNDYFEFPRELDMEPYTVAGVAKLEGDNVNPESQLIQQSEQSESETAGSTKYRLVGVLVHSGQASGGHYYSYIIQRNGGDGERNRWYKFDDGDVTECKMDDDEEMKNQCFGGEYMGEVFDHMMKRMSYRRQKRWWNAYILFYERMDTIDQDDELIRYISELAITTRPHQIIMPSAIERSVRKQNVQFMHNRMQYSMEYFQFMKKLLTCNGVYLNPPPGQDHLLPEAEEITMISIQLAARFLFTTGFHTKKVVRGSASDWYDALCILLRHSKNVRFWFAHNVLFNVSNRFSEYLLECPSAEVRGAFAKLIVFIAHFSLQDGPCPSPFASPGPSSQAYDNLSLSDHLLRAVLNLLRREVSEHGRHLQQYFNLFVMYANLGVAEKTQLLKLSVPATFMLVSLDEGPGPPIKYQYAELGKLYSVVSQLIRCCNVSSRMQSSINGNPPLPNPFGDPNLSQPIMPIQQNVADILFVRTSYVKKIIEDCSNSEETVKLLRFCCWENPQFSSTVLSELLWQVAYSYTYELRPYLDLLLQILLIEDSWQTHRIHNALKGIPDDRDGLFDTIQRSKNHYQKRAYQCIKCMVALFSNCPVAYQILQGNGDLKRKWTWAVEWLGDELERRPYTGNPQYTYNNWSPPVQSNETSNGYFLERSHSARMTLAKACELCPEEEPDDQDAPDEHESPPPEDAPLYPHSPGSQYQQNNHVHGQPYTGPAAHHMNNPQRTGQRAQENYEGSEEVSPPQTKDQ
USP7, sequence (Q93009 whole entry, looked up): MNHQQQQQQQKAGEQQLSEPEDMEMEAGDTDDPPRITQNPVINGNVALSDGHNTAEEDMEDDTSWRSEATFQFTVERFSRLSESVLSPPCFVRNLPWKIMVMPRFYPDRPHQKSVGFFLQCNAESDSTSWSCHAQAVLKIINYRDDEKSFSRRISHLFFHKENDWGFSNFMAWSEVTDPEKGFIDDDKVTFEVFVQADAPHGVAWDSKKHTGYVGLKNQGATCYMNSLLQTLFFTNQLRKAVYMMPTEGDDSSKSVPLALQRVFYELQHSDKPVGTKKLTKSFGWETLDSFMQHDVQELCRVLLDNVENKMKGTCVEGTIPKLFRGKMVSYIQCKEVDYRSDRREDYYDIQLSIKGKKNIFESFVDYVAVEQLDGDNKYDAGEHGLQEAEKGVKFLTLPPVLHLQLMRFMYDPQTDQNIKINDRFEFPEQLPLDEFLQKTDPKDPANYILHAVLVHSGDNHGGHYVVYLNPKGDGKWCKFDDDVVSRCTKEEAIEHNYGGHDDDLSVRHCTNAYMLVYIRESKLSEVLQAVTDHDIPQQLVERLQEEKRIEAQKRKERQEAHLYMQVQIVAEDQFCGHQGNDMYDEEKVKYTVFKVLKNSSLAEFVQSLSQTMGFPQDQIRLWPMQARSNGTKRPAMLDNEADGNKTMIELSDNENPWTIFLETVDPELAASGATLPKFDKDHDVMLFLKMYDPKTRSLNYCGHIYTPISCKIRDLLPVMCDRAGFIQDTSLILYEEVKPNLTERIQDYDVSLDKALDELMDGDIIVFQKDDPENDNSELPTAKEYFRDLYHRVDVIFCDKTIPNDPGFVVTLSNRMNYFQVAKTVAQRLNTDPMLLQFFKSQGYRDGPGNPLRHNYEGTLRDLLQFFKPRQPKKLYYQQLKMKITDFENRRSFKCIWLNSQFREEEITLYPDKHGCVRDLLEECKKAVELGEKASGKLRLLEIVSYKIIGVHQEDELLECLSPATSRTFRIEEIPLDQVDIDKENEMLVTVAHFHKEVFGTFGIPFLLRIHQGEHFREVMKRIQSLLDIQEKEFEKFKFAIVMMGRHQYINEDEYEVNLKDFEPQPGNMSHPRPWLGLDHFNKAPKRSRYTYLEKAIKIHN

O=C(CCl)N[C@H]1CC[C@@H](CO)CC1
inactive: USP42 0.163 | USP46 -0.593 | USP47 -0.113 | USP48 -0.534 | USP5 -0.644 | USP54 1 | USP7 -0.752 | USP8 -0.969 | USP9X -0.905 | UniProt O00487 -0.163
